Screening results: PubChem, National Center for Advancing Translational Sciences (NCATS)
Sampled rows, rich in hits. Any-hit rate of the full collection: about 1.3%.
pAkt inh – Akt phosphorylation inhibition | Neuro2A IGF-stimulated pAkt S473 HTRF, 20 min; stronger effect = lower value | activity change, % for hits at 50 µM | hit rate 0.32% among 360,000 | AID 651550; in the data active = activity change below about -80%; inconclusive = mostly about -51% to -80%
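Neuro2A cells in DMEM with 0.5% FBS, overnight at 37 deg C, given compound at single 50 µM final, then IGF (6 nM final) for 20 min at 37 deg C. Lysed; phospho-Akt Ser473 by HTRF after 24 h, 665/615 ratio.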
RXFP1 antagonist – RXFP1 (human) relaxin receptor antagonism; hit rate 0.59% among 350,000; Q9HBX9; HEK293-RXFP1, relaxin-stimulated cAMP HTRF, 30 min; stronger effect = lower value; AID 1259400; activity change, negative = inhibition, % at 57.5 µM;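 active = activity change of -60% or lower, but not beyond a set lower limit; inconclusive = change between -60% and -40%, or beyond the set limit; inactive = change above -40%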
Target sequence (Q9HBX9 whole entry, looked up): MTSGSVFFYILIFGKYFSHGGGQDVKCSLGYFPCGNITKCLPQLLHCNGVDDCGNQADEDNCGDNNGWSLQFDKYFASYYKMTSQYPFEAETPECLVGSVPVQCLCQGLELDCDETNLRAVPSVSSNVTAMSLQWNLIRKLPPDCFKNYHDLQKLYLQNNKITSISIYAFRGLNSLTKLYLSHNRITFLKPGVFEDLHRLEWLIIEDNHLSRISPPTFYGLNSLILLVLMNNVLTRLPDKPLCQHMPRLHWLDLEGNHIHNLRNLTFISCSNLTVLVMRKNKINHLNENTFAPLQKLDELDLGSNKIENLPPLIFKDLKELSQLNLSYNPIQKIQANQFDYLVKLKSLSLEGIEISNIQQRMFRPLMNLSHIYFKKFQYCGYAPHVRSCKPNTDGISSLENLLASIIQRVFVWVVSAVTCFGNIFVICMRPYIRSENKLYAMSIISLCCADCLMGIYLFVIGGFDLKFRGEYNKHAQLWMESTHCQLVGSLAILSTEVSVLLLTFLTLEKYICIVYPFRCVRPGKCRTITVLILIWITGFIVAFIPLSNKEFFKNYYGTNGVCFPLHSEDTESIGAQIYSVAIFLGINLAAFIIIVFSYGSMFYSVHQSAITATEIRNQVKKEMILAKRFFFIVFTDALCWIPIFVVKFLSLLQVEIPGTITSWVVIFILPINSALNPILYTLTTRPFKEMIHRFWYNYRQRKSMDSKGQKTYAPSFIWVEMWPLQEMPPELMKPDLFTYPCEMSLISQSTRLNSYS
TSHR antagonist – blocks TSH signaling through the human TSH receptor | P16473 | TSHR-expressing cells, TSH-stimulated cAMP HTRF, 2 h; stronger effect = lower value | activity change, negative = inhibition, % at 11.5 µM | hit rate 0.2% among 330,000 | AID 504810;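 active = activity change below a set negative limit, meaning inhibition stronger than a set level, cut at about -70% in these data; inconclusive = activity change between two set negative limits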
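Competitive HTRF cAMP read-out (cryptate anti-cAMP antibody, cAMP-d2; 30 min, room temperature) in freshly harvested TSHR cells. Compounds added before TSH at EC80 (4nM final), followed by 2 hours' incubation at 37 deg C.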
gsp antagonist – gsp mutant antagonism; AID 624288; gsp-mutant cells, cAMP HTRF, 30 min; hit rate 0.4% among 340,000; Potency, µM (series often up to 76.9 µM), hits mostly inhibitors; calls by dose curve; cell line not stated here;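 also: intracellular cAMP measured with PDE inhibitor Ro 20-1724 present during compound exposure; nearly all actives have a fitted effect of over 65% in size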
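G418-selected cells were plated in DMEM/10% FBS for 16-24 h at 37C, then treated with compounds plus the PDE inhibitor […] (300 uM solution added) for 30 min at 37C. Intracellular cAMP was measured by HTRF after 30 min lysis at room temperature.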
RXFP1 ag – activates the human relaxin receptor RXFP1 | HEK293T-RXFP1 cAMP TR-FRET, 30 min; response scale: percent of porcine relaxin response, buffer zero | Potency, µM (titrated, usually from 57.5 µM), hits mostly activators | hit rate 0.3% among 370,000 | AID 2676; active = well fitted activation curve with a large enough effect; inconclusive = small, poorly fitted or top-dose-only effect; also: nearly all actives have a fitted effect of over 60% in size
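Agonist response is measured as cAMP accumulation in an RXFP1-transfected HEK293T line under PDE4 inhibition. Values are scaled between buffer-only and 29 nM porcine relaxin, and EC50s come from standard Hill equation fits.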
gsp agonist – agonists of gsp mutant (McCune-Albright syndrome); Potency, µM (series often up to 76.9 µM), hits mostly activators; gsp mutant cells, cAMP HTRF, 30 min; hit rate 0.13% among 340,000; AID 624287; active = well fitted activation curve with a large enough effect; inconclusive = small, poorly fitted or top-dose-only effect, or another doubt; inactive = no such curve, though single readings can be large or run the other way; cell line not stated here;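 also: phosphodiesterase inhibitor Ro 20-1724 added with compounds to block cAMP breakdown; nearly all actives have a fitted effect of over 60% in size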
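Cells stably selected in G418 were plated at 2000/well, grown 16-24 hr, then given compounds in DMSO with the PDE inhibitor […] (300 uM solution added) for 30 min at 37C; cAMP was read by HTRF.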
Large screens that a line does not name were inactive.

CCOC(=O)C1=C(C)NC(C)=C(C(=O)OCCNC(=O)c2cccnc2)C1c1cccc([N+](=O)[O-])c1 (stereo unspecified)	none (no result: RXFP1 antagonist)
CCC(C)NC(=O)c1ccc(-n2c(=S)[nH]c3ccccc3c2=O)cc1 (stereo unspecified)	RXFP1 antagonist -105
COc1ccc(C2C=C(c3ccccc3)Nc3nc(NS(=O)(=O)c4ccccc4)nn32)cc1 (stereo unspecified)	none (no result: pAkt inh, TSHR antagonist, gsp antagonist, gsp agonist)
CCCSS/C(CCO)=C(\C)N(C=O)Cc1cnc(C)nc1N	none (no result: pAkt inh, TSHR antagonist, gsp antagonist, RXFP1 ag, gsp agonist)
COc1cccc(-c2nc(CS(=O)(=O)CC(=O)N3CCOCC3)c(C)o2)c1	none
COCCNC(=S)N(CCCN(C)C)Cc1cc2cc3c(cc2[nH]c1=O)OCCO3	gsp antagonist 50µM, gsp agonist inconclusive
CCO[C@H](Cc1ccc(OCCc2ccc(OS(C)(=O)=O)cc2)cc1)C(=O)O	none (no result: pAkt inh, TSHR antagonist, gsp antagonist, RXFP1 ag, gsp agonist)
Cc1ccccc1-c1nc2ccccc2[nH]1	pAkt inh -124%
COc1ccc(CCN2CC(C(=O)NCC(c3ccccc3)N(C)C)CC2=O)cc1OC (stereo unspecified)	RXFP1 antagonist -90 (no result: RXFP1 ag)
COc1ccc2ccccc2c1CN1CCCC(CO)C1 (stereo unspecified)	pAkt inh -112%
O=C(Cn1ncc2c(=O)oc3ccccc3c21)NCc1ccc(Cl)cc1	none (no result: pAkt inh, RXFP1 antagonist, TSHR antagonist, gsp antagonist, gsp agonist)
CCOc1ccc(N(CC(=O)NCCOc2ccc(C)cc2)S(=O)(=O)c2ccccc2)cc1	none
Cc1cc(-c2c(C)[nH]n(-c3ccc(Cl)cc3)c2=O)n(-c2ccc(Cl)cc2)n1	gsp antagonist 32µM
COCCCN1C(=O)C(O)=C(C(=O)c2ccco2)C1c1ccccc1 (stereo unspecified)	pAkt inh -108%, RXFP1 ag inconclusive, gsp agonist inconclusive
O=C(Cc1sc(Nc2ccccc2)nc1-c1ccccc1)NCc1ccccn1	none
Cc1nc(S/C(=C/c2ccc(-c3ccc(Cl)cc3)o2)C(=O)O)n[nH]1	none (no result: pAkt inh)
Cc1cc(NC(=O)c2ccccc2Cl)no1	pAkt inh -103.7%
O=S(=O)(c1ccc(OC(F)(F)F)cc1)N1CCCC(c2ccccc2)C1 (stereo unspecified)	none
Cc1onc(-c2c(F)cccc2Cl)c1C(=O)Oc1ccccc1	none (no result: RXFP1 antagonist, TSHR antagonist, gsp antagonist, RXFP1 ag, gsp agonist)
CC1=C(c2ccc(C(C)C)cc2)S(=O)(=O)N=C1N1CCC(C(=O)NCCc2ccco2)CC1	none (no result: pAkt inh, TSHR antagonist, gsp antagonist, gsp agonist)
COC(=O)c1ccc(Cc2ccc(C(=O)OC)o2)o1	none
Cc1oc2ccc(O)cc2c1C(=O)c1ccc([N+](=O)[O-])cc1	none
CCCCN(C)CCCNC(=O)C1(O)c2ccccc2NC(=O)N1c1ccc(Cl)cc1 (stereo unspecified)	none
N#CCCSc1ncnc2c1oc1ccccc12	RXFP1 ag 14µM
O=C(N/C(=C\c1ccccc1)C(=O)N1CCOCC1)c1ccc(Br)o1	RXFP1 antagonist -70, gsp agonist inconclusive
O=C(CN1C(=O)COc2ccccc21)N1CCc2ccccc21	pAkt inh -107%
CCCC1=Nc2cc(C(=O)NCCN3CCOCC3)ccc2Sc2ccccc21	RXFP1 antagonist -99.7
O=C(CCNC(=O)c1ccccc1Cl)Nc1nc2ccccc2[nH]1	none (no result: RXFP1 ag)
CN(c1cccc(NC(=O)c2ccc(Cl)c(S(=O)(=O)Nc3ccccc3)c2)c1)S(C)(=O)=O	gsp antagonist 8.9µM
N#CC1C(=O)c2ccccc2C1c1ccccc1 (stereo unspecified)	RXFP1 antagonist -92 (no result: TSHR antagonist, RXFP1 ag)
CCCCOc1ccc(N(CC(=O)NC(C)(C)CC)C(=O)CCC(=O)Nc2ccccn2)cc1	none
Cc1ccc(C)c(N2CCN(C(=O)Nc3ccc4c(c3)N(C)C(=O)CS4)CC2)c1	gsp antagonist 39.8µM
N#CNC(=Nc1ccccc1)SCc1ccc(C(=O)O)cc1	none
Cc1ccc(-c2ccc(/C=N/N=C3/NC(=O)C(CC(=O)O)S3)o2)c([N+](=O)[O-])c1 (stereo unspecified)	TSHR antagonist -72
Cc1cccc(CN2C(=O)c3ccccc3Sc3ccc(C(=O)N4CCCC4)cc32)c1	RXFP1 antagonist -112.4 (no result: pAkt inh, TSHR antagonist, gsp antagonist, gsp agonist)
